Assay outcomes (PubChem)
Only some compounds are listed: those with a hit (about 3.2% of all), similar ones and a draw of the others.
NRP1-CendR mod – NRP-1/CendR interaction modulation. O14786. FAM-RPARPAR peptide binding to NRP-1, fluorescence polarization. inhibition, % at 25 µM. 360,000 compounds, 0.85% hits;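 active means inhibition or corrected inhibition above about 18%, plus a signal ratio from 0.5 to 1.5, limit read from the data, passing the limit was not always enough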
Target sequence (O14786 whole entry, looked up): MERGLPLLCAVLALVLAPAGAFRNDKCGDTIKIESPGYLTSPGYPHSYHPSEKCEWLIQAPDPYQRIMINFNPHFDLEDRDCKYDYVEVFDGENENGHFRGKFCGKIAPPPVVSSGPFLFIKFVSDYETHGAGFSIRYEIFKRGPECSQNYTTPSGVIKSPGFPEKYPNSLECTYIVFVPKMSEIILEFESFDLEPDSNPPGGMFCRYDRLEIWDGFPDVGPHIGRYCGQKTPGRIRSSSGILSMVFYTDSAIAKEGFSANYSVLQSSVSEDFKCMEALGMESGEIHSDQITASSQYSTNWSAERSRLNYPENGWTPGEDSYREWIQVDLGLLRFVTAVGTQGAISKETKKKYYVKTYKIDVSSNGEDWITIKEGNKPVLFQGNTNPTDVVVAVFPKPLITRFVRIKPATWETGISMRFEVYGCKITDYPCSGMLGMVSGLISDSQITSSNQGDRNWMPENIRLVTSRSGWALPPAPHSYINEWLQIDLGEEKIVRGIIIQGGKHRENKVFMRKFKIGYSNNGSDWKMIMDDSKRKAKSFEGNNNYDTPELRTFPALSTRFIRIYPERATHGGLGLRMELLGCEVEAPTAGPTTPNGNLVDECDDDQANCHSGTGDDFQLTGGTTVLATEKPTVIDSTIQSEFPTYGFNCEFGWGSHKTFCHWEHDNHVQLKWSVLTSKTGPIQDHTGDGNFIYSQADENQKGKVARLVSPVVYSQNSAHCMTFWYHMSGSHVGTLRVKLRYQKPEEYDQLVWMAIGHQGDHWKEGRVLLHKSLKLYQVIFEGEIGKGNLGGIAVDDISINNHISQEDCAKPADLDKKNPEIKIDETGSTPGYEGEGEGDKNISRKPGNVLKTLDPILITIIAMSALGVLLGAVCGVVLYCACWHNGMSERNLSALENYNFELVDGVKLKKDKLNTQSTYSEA
MEKK2 mut-MEK5 – signal of MEK5 binding to mutant human MEKK2 PB1 domain; bead flow cytometry, Alexa488-MEK5 binding to MEKK2 mutant; percent response, % at 10 µM; 290,000 compounds, 0.35% hits; in the data active means percent response above about 24%, passing the limit was not always enough
MEKK3 PB1 HTS – modulators (inhibitors or enhancers) of MEK5 binding to human MEKK3 PB1 domain. Q99759. 290,000 compounds, 1.4% hits. bead-based flow cytometry, Alexa488-MEK5 binding to MEKK3; actives lie on both sides; 0 = blocked by unlabeled MEK5, 100 = vehicle. binding response (% of control), % at 10 µM. AID 1529;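 active means binding response more than 3 SD above or below the average of its plate-row segment, actives on both sides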;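 further: Alexa488 bead fluorescence after subtracting the streptavidin-only scavenger bead signal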
MEKK2wt PB1 HTS – raises or lowers MEK5 binding to wildtype human MEKK2 PB1 domain; Q9Y2U5; bead flow cytometry, Alexa488-MEK5 binding to MEKK2 WT; actives lie on both sides; binding response (% of control), % at 10 µM; 290,000 compounds, 1.1% hits; in the data active means binding response below about 67% or above about 130%
SKN-1 inh – inhibitors of C. elegans SKN-1; AID 624304; inhibition, % at 21.8 µM; C. elegans VP596 Pgst-4::GFP/RFP ratio, acrylamide-induced, 24 h; 360,000 compounds, 0.49% hits;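 active means interference check ratio from 0.5 to 1.5 plus GFP to RFP signal ratio inhibition reaching or exceeding a fixed threshold, cut at about 30% in these data, passing the limit was not always enough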
MEKK2wt confirm – raises or lowers MEK5 binding to wildtype human MEKK2, retest | shares compounds with MEKK3 PB1 HTS | bead flow cytometry, Alexa488-MEK5 binding to MEKK2 WT; actives lie on both sides | AID 1892 | binding response (% of control), % at 10 µM | 5,900 compounds, 2.4% hits; in the data active means binding response below about 16% or above about 210%; inactive means in between
MEKK2mut confirm – signal of MEK5 binding to mutant human MEKK2, retest; shares compounds with MEKK3 PB1 HTS; bead flow cytometry, Alexa488-MEK5 binding to MEKK2 mutant; percent response, % at 10 µM; 5,900 compounds, 2% hits; in the data active means percent response mostly above about 71%, no sharp cut-off; inactive means mostly below about 38%;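 further: higher means compound restores mutant binding toward wildtype level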
MEKK3-MEK5 inh – MEKK3-MEK5 PB1 inhibition, single concentration confirmation; AID 1894; shares compounds with MEKK3 PB1 HTS; 5,900 compounds, 1.8% hits; binding response (% of control), % at 10 µM; bead flow cytometry, Alexa488-MEK5 binding to MEKK3; hits give low values;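 active means binding response below 72% of control, or above a set upper limit, though filed actives all read lower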;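 further: 100% = DMSO only wells and 0% = binding blocked by excess unlabeled MEK5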
Active calls of the source: *; [ ] = remark or other dose.

For COc1ccc(S(=O)(=O)N(C)C[C@H]2Oc3c(NC(=O)NC(C)C)cccc3C(=O)N([C@H](C)CO)C[C@@H]2C)cc1 the results were NRP1-CendR mod 2 and SKN-1 inh 6.
`O=C(COC(=O)/C=C/c1cccc(Cl)c1)NCCC1=CCCCC1` gave NRP1-CendR mod 19, MEKK2 mut-MEK5 2, MEKK3 PB1 HTS 130*, MEKK2wt PB1 HTS 109, SKN-1 inh 5, MEKK2wt confirm 103, MEKK2mut confirm 3 and MEKK3-MEK5 inh 104.
`CCCCN(C(=O)Nc1ccc(OCC)cc1)C1CCN(C(C)=O)CC1` gave NRP1-CendR mod -4, MEKK2 mut-MEK5 -3, MEKK3 PB1 HTS 93, MEKK2wt PB1 HTS -1.0*[inhibitor], SKN-1 inh -2, MEKK2wt confirm 101, MEKK2mut confirm 3 and MEKK3-MEK5 inh 98.
Screening c1ccc(-c2ccc3ccccc3n2)cc1 returned NRP1-CendR mod -36, MEKK2 mut-MEK5 0, MEKK3 PB1 HTS 101, MEKK2wt PB1 HTS 102 and SKN-1 inh 24.
Screening OCC(O)[C@@H](O[C@H]1O[C@H](CO)[C@@H](O)[C@H](O)[C@H]1O)[C@H](O)[C@@H](O)CO (stereo partly drawn) returned NRP1-CendR mod -9 and SKN-1 inh 5.
CNc1ccccc1C(C)(C)c1cc(-c2cccc([N+](=O)[O-])c2)no1 was read as NRP1-CendR mod -11, MEKK2 mut-MEK5 -3, MEKK3 PB1 HTS 100, MEKK2wt PB1 HTS 93 and SKN-1 inh 12.
Cn1c(=O)[nH]c(=O)c2c1nc1n2CC(O)CN1c1ccccc1 (stereo not drawn) was read as NRP1-CendR mod -2, MEKK2 mut-MEK5 -6, MEKK3 PB1 HTS 92, MEKK2wt PB1 HTS 97 and SKN-1 inh 13.
For COc1ccc(Oc2ccc(C(F)(F)F)cc2NC(=O)c2ccc(F)cc2)cc1 the results were NRP1-CendR mod -4, MEKK2 mut-MEK5 28, MEKK3 PB1 HTS 133*, MEKK2wt PB1 HTS 122, SKN-1 inh -3, MEKK2wt confirm 102, MEKK2mut confirm -8 and MEKK3-MEK5 inh 97.
Screening C=CCn1cnc2c(nnn2-c2ccc(C)c(C)c2)c1=O returned NRP1-CendR mod -7, MEKK2 mut-MEK5 -72, MEKK3 PB1 HTS 2.0*[inhibitor], MEKK2wt PB1 HTS 1.0*[inhibitor], SKN-1 inh 14, MEKK2wt confirm 97, MEKK2mut confirm -5 and MEKK3-MEK5 inh 101.
`O=c1[nH]nc(Br)c(=O)n1C(c1ccccc1)c1ccccc1` gave NRP1-CendR mod 2 and SKN-1 inh 6.
O=S(=O)(NC1c2cccc3cccc(c23)C1Sc1ncccn1)c1ccccc1 (stereo not drawn) was read as NRP1-CendR mod -4, MEKK2 mut-MEK5 0, MEKK3 PB1 HTS 144*, MEKK2wt PB1 HTS 100, SKN-1 inh 4, MEKK2wt confirm 97, MEKK2mut confirm -4 and MEKK3-MEK5 inh 105.
`O=C(Cn1c(=O)n(-c2ccccc2)c(=O)c2oc3ccccc3c21)Nc1ccccc1` gave NRP1-CendR mod 11, MEKK2 mut-MEK5 0, MEKK3 PB1 HTS 131*, MEKK2wt PB1 HTS 103, SKN-1 inh 22, MEKK2wt confirm 106, MEKK2mut confirm 4 and MEKK3-MEK5 inh 102.
Oc1ccccc1/C=N/Nc1cc(N2CCCC2)nc(N2CCCC2)n1 was read as NRP1-CendR mod -3, MEKK2 mut-MEK5 40, MEKK3 PB1 HTS 102, MEKK2wt PB1 HTS 181*, SKN-1 inh 19, MEKK2wt confirm 152, MEKK2mut confirm 22 and MEKK3-MEK5 inh 107.
For CCN1CCN(c2cc(N3CCc4ccccc4C3)c(F)cc2[N+](=O)[O-])CC1 the results were NRP1-CendR mod 8, MEKK2 mut-MEK5 39, MEKK3 PB1 HTS 100, MEKK2wt PB1 HTS 151*, SKN-1 inh 9, MEKK2wt confirm 153, MEKK2mut confirm 22 and MEKK3-MEK5 inh 110.
Cc1cccc[n+]1CC(=O)c1ccc([N+](=O)[O-])cc1 was read as NRP1-CendR mod 9 and SKN-1 inh 0.
Screening COC(=O)c1cc(C)sc1NC(=O)C1CC(=O)NN1Cc1ccccc1 (stereo not drawn) returned NRP1-CendR mod 0, MEKK2 mut-MEK5 1, MEKK3 PB1 HTS 137*, MEKK2wt PB1 HTS 108, SKN-1 inh 6, MEKK2wt confirm 98, MEKK2mut confirm -1 and MEKK3-MEK5 inh 104.
Screening O=C(O)CCCNc1c(C(=O)Nc2ccc(Cl)cc2)cc([N+](=O)[O-])cc1[N+](=O)[O-] returned NRP1-CendR mod 0, MEKK2 mut-MEK5 11, MEKK3 PB1 HTS 135*, MEKK2wt PB1 HTS 118, SKN-1 inh 1, MEKK2wt confirm 105, MEKK2mut confirm 8 and MEKK3-MEK5 inh 107.
Screening O=C(NC(=S)NNC(=O)c1cnccn1)c1ccc(Cl)cc1 returned NRP1-CendR mod 5, MEKK2 mut-MEK5 -25, MEKK3 PB1 HTS 2.0*[inhibitor], MEKK2wt PB1 HTS -10*[inhibitor], SKN-1 inh -9, MEKK2wt confirm 112, MEKK2mut confirm 12 and MEKK3-MEK5 inh 107.
For CCN1CCN(Cc2ccc(NC(=O)c3cc(NC(=O)c4cc(C)on4)cc(OC)c3)cc2C(F)(F)F)CC1 the results were NRP1-CendR mod 0, MEKK2 mut-MEK5 30*, MEKK3 PB1 HTS 113, MEKK2wt PB1 HTS 193*, SKN-1 inh 7, MEKK2wt confirm 144, MEKK2mut confirm 30 and MEKK3-MEK5 inh 106.
CC(C)N(C)CCOC(=O)C1COc2ccccc2O1 (stereo not drawn) was read as NRP1-CendR mod 1, MEKK2 mut-MEK5 28, MEKK3 PB1 HTS 131*, MEKK2wt PB1 HTS 116, SKN-1 inh 4, MEKK2wt confirm 93, MEKK2mut confirm -13 and MEKK3-MEK5 inh 92.
`COc1ccc(/C=C(/NC(=O)c2ccc(Br)o2)C(=O)Nc2cccc(C(=O)O)c2)cc1` gave NRP1-CendR mod -3 and SKN-1 inh 17.
Screening CCCCCc1cc(=O)oc2c(C(CCN3CCCC(C)C3)c3cc(OC)c(OC)c(OC)c3)c(OC)cc(OC)c12 (stereo not drawn) returned NRP1-CendR mod -3, MEKK2 mut-MEK5 29*, MEKK3 PB1 HTS 115, MEKK2wt PB1 HTS 163*, SKN-1 inh 14, MEKK2wt confirm 203, MEKK2mut confirm 45 and MEKK3-MEK5 inh 110.
For CCOC(=O)c1ccc(NC(=O)c2nc(SC)ncc2Cl)cc1 the results were NRP1-CendR mod -2, MEKK2 mut-MEK5 1, MEKK3 PB1 HTS 101, MEKK2wt PB1 HTS 102 and SKN-1 inh 3.
